# Bioassay records from PubChem BioAssay.
# ATXN2 expr inh = reduces ATXN2 reporter expression in HEK-293 cells; HEK-293 ATXN2-luciferase reporter, luminescence, 24 h; Potency, µM (doses to about 57 µM), without a hit: at the top dose activity change, negative = inhibition, actives largely listed as inhibitors; AID 1745845; actives 0.72% (n = 360,000); note: % is set by controls: 0 for no effect and ±100 for the full control effect; nearly all actives have a fitted effect of over 55% in size
#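 qHTS (up to 57 uM final) was run with 24 h compound exposure of reporter cells at 37 °C. Each well was multiplexed: SteadyGlo luminescence measured ATXN2-luciferase expression after a fluorogenic Gly-Phe-AFC viability readout (25 uM final).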
# KB-3-1 cytotox = kills parental KB-3-1 adenocarcinoma cells; actives 1.4% (n = 400,000); Potency, µM (doses to about 46.1 µM), usual class: cytotoxic; KB-3-1 viability, CellTiter-Glo ATP luminescence, 72 h; note: % is set by controls: 0 for no effect and ±100 for the full control effect; nearly all actives have a fitted effect of over 60% in size
#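 Parental KB-3-1 viability, qHTS format: 72 h compound exposure, 37 °C; CellTiter-Glo; media-only wells and DMSO plates as controls; concentration-effect fits on corrected data.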
# HT1080 IDH1KD tx = kills HT-1080 cells with IDH1 knockdown. Potency, µM (top dose mostly 46.1 µM), for inactives: top-dose activity, negative = toxicity, actives largely listed as cytotoxic. HT-1080 IDH1 knockdown viability, ATP luminescence, 48 h. actives 2% (n = 360,000);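 note: 0% = DMSO wells and -100% = cell-free medium wells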
#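 Using the IDH1-knockdown HT-1080 line run in the same batch and compound series as the NT line, viability after 48 h at 37 °C was determined by CellTiter-Glo luminescence and expressed as % activity.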
# KB-V1 MDR tox = KB-V1 MDR subline cytotoxicity; Potency, µM (titrated, usually from 46.1 µM), hits mostly cytotoxic; actives 3.4% (n = 400,000); KB-V1 MDR cells viability, CellTiter-Glo, 72 h; note: % is set by controls: 0 for no effect and ±100 for the full control effect; nearly all actives have a fitted effect of over 60% in size
#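 Luminescent ATP read-out (CellTiter-Glo, 10 min) measures survival of drug-selected KB-V1 MDR cells after 72 h, 37 degrees C compound exposure. Medium: phenol-red-free DMEM, 10% FBS. Values from fitted concentration-response curves.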
# HT1080NT lethal = kills 2HG-producing HT-1080-NT fibrosarcoma cells; HT-1080-NT fibrosarcoma viability, CellTiter-Glo ATP luminescence, 48 h; Potency, µM (top dose mostly 46.1 µM), for inactives: top-dose activity, negative = less viability, hits mostly cytotoxic; actives 1.6% (n = 360,000); AID 686970;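 note: NT is the 2HG producing partner of a matched IDH1 knockdown line; 0% = DMSO-treated cells and -100% = media-only wells without cells; nearly all actives have a fitted effect of over 55% in size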
#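 Read-out is CellTiter-Glo luminescence after 10 minutes at room temperature, following 48 hours' compound treatment of HT-1080-NT cells (750 cells/well, RPMI, 5% FBS, 37 degrees C).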
# ATXN viability = viability counter-screen for ATXN expression inhibitors; AID 651635; actives 0.49% (n = 400,000); Potency, µM (doses to about 56.7 µM), usual class: cytotoxic; S2 cells (HEK-293 line with an ATXN2-luciferase reporter) viability, CellTiter-Fluor protease fluorescence, 24 h; note: nearly all actives have a fitted effect of over 40% in size
# Starred values were filed as active, the others as inactive; i = inactive; ? = inconclusive; . = no result given; ! = not confirmed by another sample. The list is not random: actives were taken first. Their share in the collection is about 6.2%. Calls come from the whole dose curve; as a rule, active = well fitted curve in the direction sought with a large enough effect; inconclusive = small, poorly fitted or top-dose-only effect, or another doubt; inactive = no such curve, though single readings can be large; an effect the other way counts as inactive or inconclusive. Potency is the fitted concentration of half-maximal effect.
SMILES,ATXN2 expr inh,KB-3-1 cytotox,HT1080 IDH1KD tx,KB-V1 MDR tox,HT1080NT lethal,ATXN viability
CCCCCCCCN1[C@@H](CC(=O)OCC)c2cc(F)ccc2S1(=O)=O,-15%,?,-5%,15µM*!,0%,i
c1ccc(-c2csc(N3CCOCC3)n2)cc1,71%,i,-1%,i,25%,i
COc1cc(Cl)c(S(=O)(=O)N2CCN(c3c(C)cccc3C)CC2)cc1Cl,3%,i,.,?,.,i
Cc1ccc(NC(=O)c2oc3ccccc3c2C)nc1,71%,i,-3%,i,3%,i
CN1CCN(CC(O)COc2ccccc2)CC1 (stereo not given),7%,i,10%,i,15%,i
COc1cc(C)ccc1S(=O)(=O)N1CCN(C23CC4CC(CC(C4)C2)C3)CC1,?,i,6%,13µM*,5%,i
CCN(CC)CCNC(=O)c1nn(C)c2c1CS(=O)(=O)c1ccccc1-2,-3%,i,.,i,.,i
Cc1nn(C(=O)c2cccc(F)c2)c(C)c1S(=O)(=O)N1CCOCC1,9%,i,.,i,.,i
CC(=O)c1ccc(NC(=O)c2ncn(-c3ccccc3)n2)cc1,12%,i,.,i,.,i
Cc1ccc(N2C(=O)CS/C2=C(\C(Cl)=C(Cl)Cl)[N+](=O)[O-])cc1,-13%,i,-11%,i,-28%,i
COc1ccc(CC(=O)Nc2nc(-c3ccc(OC)c(OC)c3)cs2)cc1OC,22µM*,i,-29%,?,?,?
Cc1ccc(Cn2c(SCc3ccc(C(=O)O)cc3)nc3cccnc32)cc1,.,i,.,i,.,.
COc1ccc(CN(Cc2ccccc2)C(=O)c2ccno2)cc1COc1ccc(NC(C)=O)cc1,.,.,7%,.,-1%,.
CCOC(=O)c1sc(NC(=O)CC(C)c2ccccc2)nc1C (stereo not given),-19%,?,9.2µM*,?,?,i
CCc1nnc(NC(=O)c2ccccc2NC(=O)C2CCN(C(=O)c3ccco3)CC2)s1,.,?,.,i,.,.
Cc1ccc(/C=N/NC(=O)c2cc(-c3ccccc3)nc3ccccc23)o1,-18%,i,?,i,?,i
CC(C)(C)c1ccc(Oc2ccc(NC(=O)c3cccs3)cn2)cc1,-21%,?,12µM*,?,15µM*,?
CN(C)CCCNc1nc2cc(-c3ccc(F)cc3)sc2c(=O)n1C,20µM*,i,16µM*,i,?,?
Cc1ccc(C)c(-n2c(-c3ccc(Br)cc3)csc2=NC(=O)c2ccccc2F)c1,-10%,12µM*,9%,?,20%,i
CN(Cc1ccccc1)c1ccc(/C=C/c2nc3ccccc3s2)cc1,.,7.3µM*,.,i,.,.
O=C(CS(=O)(=O)c1cccc2nsnc12)NCc1ccccc1,6%,i,.,?,.,i
CCn1c2ccccc2c2cc(NC(=O)COC(=O)Cc3cn4ccsc4n3)ccc21,28µM*,i,-5%,i,-7%,i
O=C(NN=C1CCCC1)c1n[nH]c2c1CCC2,43%,?,3.7µM*,?,2.6µM*,i
